Results published in the supplement of paper PMC7411054.
Structures can show the parent of a compound that is named as a salt.

How the values were obtained:
Conditions in all cases: treatment time: 24 h
A549-ACTB-RAB5A [1] = assay: lowest phenotypically active concentration; higher = less potent
Procedure, shortened: (§1)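 Cells from fifteen gene-edited reporter lines (A549, HepG2 and WPMY1) were treated for 24 h at 0.3, 1, 3 or 9 µM and imaged live, four wells per condition. Features were normalised per well to solvent control wells. A condition deviated if ≥3 of 4 wells passed the 95th percentile of control Euclidean distances and was reproducible if its median replicate Pearson correlation beat the 95th percentile of non-replicates; phenotypic activity needed both.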

A549-CANX-COX4 [2] = assay: as above
Procedure, shortened: as §1

A549-GM130-SQSTM1 [3] = assay: as above
Procedure, shortened: as §1

A549-TP53BP1-CLTA [4] = assay: as above
Procedure, shortened: as §1

A549-TUBA1B-RELA [5] = assay: as above
Procedure, shortened: as §1

HepG2-GM130-SQSTM1 [6] = assay: as above
Procedure, shortened: as §1

A549-ACTB-RAB5A [7] = assay: phenotypically active (imaging signature differs from DMSO and reproducible) at any of 0.3-9 uM (binary (1 = active, 0 = inactive)); higher = active
Procedure, shortened: as §1

A549-CANX-COX4 [8] = assay: as above
Procedure, shortened: as §1

A549-GM130-SQSTM1 [9] = assay: as above
Procedure, shortened: as §1

A549-TP53BP1-CLTA [10] = assay: as above
Procedure, shortened: as §1

A549-TUBA1B-RELA [11] = assay: as above
Procedure, shortened: as §1

HepG2-ACTB-RAB5A = assay: as above
Procedure, shortened: as §1

HepG2-CANX-COX4 = assay: as above
Procedure, shortened: as §1

HepG2-GM130-SQSTM1 [12] = assay: as above
Procedure, shortened: as §1

HepG2-TP53BP1-CLTA = assay: as above
Procedure, shortened: as §1

HepG2-TUBA1B-RELA = assay: as above
Procedure, shortened: as §1

WPMY1-CANX-COX4 = assay: as above
Procedure, shortened: as §1

WPMY1-GM130-SQSTM1 = assay: as above
Procedure, shortened: as §1

WPMY1-TP53BP1-CLTA = assay: as above
Procedure, shortened: as §1

WPMY1-TUBA1B-RELA = assay: as above
Procedure, shortened: as §1

SMILES	lowest phenotypically active concentration (A549-ACTB-RAB5A [1]) [µM]	lowest phenotypically active concentration (A549-CANX-COX4 [2]) [µM]	lowest phenotypically active concentration (A549-GM130-SQSTM1 [3]) [µM]	lowest phenotypically active concentration (A549-TP53BP1-CLTA [4]) [µM]	lowest phenotypically active concentration (A549-TUBA1B-RELA [5]) [µM]	lowest phenotypically active concentration (HepG2-GM130-SQSTM1 [6]) [µM]	phenotypically active (A549-ACTB-RAB5A [7])	phenotypically active (A549-CANX-COX4 [8])	phenotypically active (A549-GM130-SQSTM1 [9])	phenotypically active (A549-TP53BP1-CLTA [10])	phenotypically active (A549-TUBA1B-RELA [11])	phenotypically active (HepG2-ACTB-RAB5A)	phenotypically active (HepG2-CANX-COX4)	phenotypically active (HepG2-GM130-SQSTM1 [12])	phenotypically active (HepG2-TP53BP1-CLTA)	phenotypically active (HepG2-TUBA1B-RELA)	phenotypically active (WPMY1-CANX-COX4)	phenotypically active (WPMY1-GM130-SQSTM1)	phenotypically active (WPMY1-TP53BP1-CLTA)	phenotypically active (WPMY1-TUBA1B-RELA)
CC(=C/[C@@H](C)C(=O)c1ccc(N(C)C)cc1)/C=C/C(=O)NO [Trichostatin A]	≤ 0.3	≤ 0.3	≤ 0.3	≤ 0.3	≤ 0.3	≤ 0.3	1 (active)	1 (active)	1 (active)	1 (active)	1 (active)	1 (active)	1 (active)	1 (active)	1 (active)	1 (active)	1 (active)	1 (active)	1 (active)	1 (active)
COc1cc(Br)c(Nc2nc(-c3c(C)nc4ncccn34)cs2)c(Br)c1	1	1	1	1	1	1	1 (active)	1 (active)	1 (active)	1 (active)	1 (active)	1 (active)	1 (active)	1 (active)	1 (active)	1 (active)	1 (active)	1 (active)	1 (active)	1 (active)
COc1cc(C(=O)NC2CCN(C)CC2)c(F)cc1Nc1ncc2c(n1)N(C1CCCC1)CC(F)(F)C(=O)N2C [TAK 960 hydrochloride]	≤ 0.3	≤ 0.3	≤ 0.3	≤ 0.3	≤ 0.3	≤ 0.3	1 (active)	1 (active)	1 (active)	1 (active)	1 (active)	1 (active)	1 (active)	1 (active)	1 (active)	1 (active)	1 (active)	1 (active)	1 (active)	1 (active)
CC(C)n1nc(-c2cc3cc(O)ccc3[nH]2)c2c(N)ncnc21	1	1	1	1	1	≤ 0.3	1 (active)	1 (active)	1 (active)	1 (active)	1 (active)	1 (active)	1 (active)	1 (active)	1 (active)	1 (active)	1 (active)	1 (active)	1 (active)	1 (active)
Clc1ccc(C2(c3ccc(-c4cn[nH]c4)cc3)CCNCC2)cc1	≤ 0.3	≤ 0.3	≤ 0.3	≤ 0.3	≤ 0.3	≤ 0.3	1 (active)	1 (active)	1 (active)	1 (active)	1 (active)	1 (active)	1 (active)	1 (active)	1 (active)	1 (active)	1 (active)	1 (active)	1 (active)	1 (active)
O=C(NCCCNc1nc(Nc2cccc(NC(=O)N3CCCC3)c2)ncc1I)c1cccs1	1	3	3	3	3	3	1 (active)	1 (active)	1 (active)	1 (active)	1 (active)	1 (active)	1 (active)	1 (active)	1 (active)	1 (active)	1 (active)	1 (active)	1 (active)	1 (active)
NC(=O)Nc1cc(-c2cccc(F)c2)sc1C(=O)N[C@H]1CCCNC1 [AZD 7762 hydrochloride]	1	1	≤ 0.3	≤ 0.3	≤ 0.3	≤ 0.3	1 (active)	1 (active)	1 (active)	1 (active)	1 (active)	1 (active)	1 (active)	1 (active)	1 (active)	1 (active)	1 (active)	1 (active)	1 (active)	1 (active)
Nc1nc(S)c2[nH]cnc2n1 [thioguanine]	3	9	9	9	9	1	1 (active)	1 (active)	1 (active)	1 (active)	1 (active)	1 (active)	1 (active)	1 (active)	1 (active)	1 (active)	1 (active)	1 (active)	1 (active)	1 (active)
CN1CCN(c2ccc(OC(F)(F)F)c(Nc3ncc4c(n3)-c3c(c(C(N)=O)nn3CCO)CC4)c2)CC1	≤ 0.3	≤ 0.3	≤ 0.3	≤ 0.3	≤ 0.3	≤ 0.3	1 (active)	1 (active)	1 (active)	1 (active)	1 (active)	1 (active)	1 (active)	1 (active)	1 (active)	1 (active)	1 (active)	1 (active)	1 (active)	1 (active)
CC(C)(N)c1cc(C(=O)N[C@@H]2CCc3ccc(OC4=C5CCC(=O)N=C5NC=C4)cc3C2)cc(C(F)(F)F)c1 [ML 786 dihydrochloride]	1	1	1	3	1	≤ 0.3	1 (active)	1 (active)	1 (active)	1 (active)	1 (active)	1 (active)	1 (active)	1 (active)	1 (active)	1 (active)	1 (active)	1 (active)	1 (active)	1 (active)
CC(=O)NC1=NN(C(C)=O)C(C)(c2ccccc2)S1 (stereo not given)	3	3	9	9	3	9	1 (active)	1 (active)	1 (active)	1 (active)	1 (active)	1 (active)	1 (active)	1 (active)	1 (active)	1 (active)	1 (active)	1 (active)	1 (active)	1 (active)
